Compounds with a hit are over-represented: about 4% of the library has one in this group of screens.
RAD52 anneal inh = blocks human RAD52 DNA annealing. recombinant RAD52 DNA annealing, FRET fluorescence. inhibition, % at 18.7 µM. hit rate 0.46% among 360,000. AID 651710;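 active = every replicate showing at least 50% inhibition; inconclusive = mean inhibition at least 50% but not in every replicate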
FGF22 binding = shifts melting point of recombinant human FGF22; Q9HCT0; recombinant FGF22 thermal shift, SYPRO orange fluorescence; percent of sucrose octasulfate shift, DMSO zero; activity (Tm shift, normalised), % at 9.99 µM; hit rate 1.5% among 340,000; AID 651658;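 active = mean Tm shift, scaled 0 neutral to 100 positive control, at about 1.3% or above, every replicate too, limit read from the data; inconclusive = no clear call, values can overlap the other calls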
ERAP1 HTS inh = inhibitors of human ERAP1 aminopeptidase; Q9NZ08; recombinant ERAP1, Leu-AMC fluorescence, 60 min; inhibition, % at 10.7 µM; hit rate 0.15% among 340,000;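 active = mean replicate inhibition of at least 30%, or all replicates individually reaching that 30% level; inactive = mean below 30% and not every replicate reaching it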;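 note: 0% = neutral control wells and 100% = L-leucinethiol positive control wells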
Target sequence (Q9NZ08 whole entry, looked up): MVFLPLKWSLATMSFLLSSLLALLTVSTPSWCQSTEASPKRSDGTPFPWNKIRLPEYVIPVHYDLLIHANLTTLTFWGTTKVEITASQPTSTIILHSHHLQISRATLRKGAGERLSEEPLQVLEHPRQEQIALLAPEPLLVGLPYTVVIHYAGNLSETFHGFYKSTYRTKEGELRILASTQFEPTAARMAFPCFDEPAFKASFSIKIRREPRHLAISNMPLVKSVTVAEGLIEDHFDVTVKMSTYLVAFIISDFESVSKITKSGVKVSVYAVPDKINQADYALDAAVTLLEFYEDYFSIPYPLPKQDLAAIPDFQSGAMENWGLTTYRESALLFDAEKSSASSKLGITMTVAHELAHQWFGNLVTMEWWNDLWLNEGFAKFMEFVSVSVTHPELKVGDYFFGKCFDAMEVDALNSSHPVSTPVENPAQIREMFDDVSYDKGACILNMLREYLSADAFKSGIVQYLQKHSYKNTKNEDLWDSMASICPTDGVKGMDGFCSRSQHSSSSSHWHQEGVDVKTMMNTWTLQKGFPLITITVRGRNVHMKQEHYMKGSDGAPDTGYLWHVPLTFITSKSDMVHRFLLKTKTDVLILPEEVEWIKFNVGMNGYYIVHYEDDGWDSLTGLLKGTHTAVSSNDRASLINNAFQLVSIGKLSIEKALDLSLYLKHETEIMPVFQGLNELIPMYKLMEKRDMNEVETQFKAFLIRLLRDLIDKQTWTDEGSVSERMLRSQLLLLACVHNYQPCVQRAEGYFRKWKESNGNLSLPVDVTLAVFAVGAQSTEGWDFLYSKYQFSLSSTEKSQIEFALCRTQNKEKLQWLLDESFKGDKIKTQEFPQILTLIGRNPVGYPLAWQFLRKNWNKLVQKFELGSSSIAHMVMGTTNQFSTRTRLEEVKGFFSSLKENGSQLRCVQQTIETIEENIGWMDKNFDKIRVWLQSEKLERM
DENV2 CPE rescue = inhibitors of DENV2 cytopathic effect; DENV2-infected cells, cytopathic effect rescue, plate reader; CPE inhibition, % at 9.99 µM; hit rate 1.7% among 350,000; AID 651640; in the data active = CPE inhibition above about 20%, passing the limit was not always enough; inconclusive = no clear call, values can overlap the other calls; tested in BHK-21 cells;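 note: 0% = median of neutral control wells and 100% = median of positive control wells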
MLL AF4-AF9 inh = blocks AF4 peptide binding to human AF9; P42568; AlphaScreen, biotin-AF4 peptide binding to FLAG-AF9; inhibition, % at 10 µM; hit rate 0.47% among 350,000; AID 651704;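 active = every replicate reaching a set inhibition limit, whatever the replicate mean, cut at about 25% in these data; inconclusive = mean inhibition reaches that limit but some replicates miss it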;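 note: 0% = plate neutral control median and 100% = total signal loss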
Numbers without * were called inactive; ? = inconclusive; / = no result given.

SMILES	RAD52 anneal inh	FGF22 binding	ERAP1 HTS inh	DENV2 CPE rescue	MLL AF4-AF9 inh
Cc1cc(C)n(C(=O)CCCn2cc([N+](=O)[O-])cn2)n1	2	43*	4	1	-2
C=C/C=C/[C@@H]1C(=C)CN2[C@H]1[C@H](Cc1ccccc1)OC(=O)C21CCCC1	-56	0	2	-2	5
C[C@H](CO)N1C[C@H](C)[C@H](CN(C)C(=O)Nc2ccccc2)Oc2ccc(NS(=O)(=O)c3ccccc3)cc2CC1=O	4	0	3	34*	-3
CN(C)C(=O)[C@@H]1N[C@@H]2c3ccc(-c4ccc(F)cc4)c(=O)n3C[C@@H]2[C@H]1CO	-8	0	/	-7	0
CN(C)CC(=O)N[C@@H]1CC[C@@H](CCNC(=O)Nc2ccc(C(F)(F)F)cc2)O[C@@H]1CO	13	0	1	7	7
Cc1ccc(SCC(=O)N2N=CCC2c2ccccc2)cc1 (centres undefined)	1	44*	-3	4	-17
CC#C[C@]1(O)CC[C@H]2[C@@H]3CCC4=CC(=O)CCC4=C3[C@@H](c3ccc(N(C)C)cc3)C[C@@]21C	-8	0	1	-3	33*
O=[N+]([O-])c1cccc2c(S(=O)(=O)N3CCCCC3)cccc12	-9	0	-2	53*	13
COc1ccc(C)cc1Nc1n[n+](-c2ccccc2)c(-c2ccc(C(=O)O)cc2)s1	-5	44*	11	/	5
C/C=C/c1ccc([C@@H]2[C@H](C#N)N(C(=O)NC3CCCCC3)[C@H]2CO)cc1	-21	1	7	77*	0
C[C@@H]1CCCCO[C@@H](CN(C)Cc2ccccc2)[C@@H](C)CN([C@H](C)CO)C(=O)c2cc(NC(=O)Nc3ccc(C(F)(F)F)cc3)ccc2O1	3	0	-4	-11	-3
CCC(=O)NNC(=O)CCC(=O)Nc1ccc(C)cc1C	-15	43*	-5	-2	-1
CCCC#Cc1cnc2c(c1)C(=O)N([C@@H](C)CO)C[C@@H](C)[C@H](CN(C)Cc1ccccc1)O2	-2	0	1	7	4
COc1ccc(Nc2ccc(S(=O)(=O)N3CCCCC3)cc2[N+](=O)[O-])cc1Cl	-6	0	1	41*	7
CCN(Cc1ccccc1)c1cc2c(c3c1ccn3C)C1CCC2C1 (centres undefined)	-4	0	0	-1	25*
CCN1CCN(c2nc3c(C)cccn3c(=O)c2/C=C(\C#N)S(=O)(=O)c2ccc(Cl)cc2)CC1	-161	0	2	5	30*
CCCC(=O)Nc1ccc2c(c1)OC[C@H](C)N(C(=O)c1ccncc1)C[C@@H](C)[C@@H](OC)CN(C)C2=O	8	0	-2	-1	-1
COc1ccc(-c2cc(C)nc3c(-c4ccccc4)cnn23)cc1	-20	43*	-2	9	1
CCN(CC1COc2ccccc2O1)C(=S)Nc1ccc(F)cc1 (centres undefined)	1	44*	0	-4	-1
Cc1ccsc1/C=N/NC(=O)c1cccnc1	-8	0	4	-3	3
COc1ccc(NC(=O)Nc2ccc3c(c2)C(=O)N([C@@H](C)CO)C[C@@H](C)[C@@H](CN(C)Cc2ccc4c(c2)OCO4)OCCCC[C@@H](C)O3)cc1	1	-1	2	34*	22
O=C(c1ccc2c3c(cccc13)CC2)C1CCCN(C(=O)c2ccc(=O)[nH]c2)C1 (centres undefined)	-26	0	-1	1	0
CCCNC(=O)C[C@@H]1CC[C@H]2[C@H](COc3ccc(NC(=O)c4ccc(OC)cc4)cc3C(=O)N2C)O1	/	0	/	3	/
COc1ccc2c3c(n(C)c2c1)[C@@H](CO)N(C(=O)c1cccc(F)c1)CC31CN(C(=O)c2cccc(F)c2)C1	-6	0	3	34*	5
CCOC(=O)C1CCN(c2nc(C)cc(C)c2C#N)CC1	-8	0	-2	-4	-2
SMILES	RAD52 anneal inh	FGF22 binding	ERAP1 HTS inh	DENV2 CPE rescue	MLL AF4-AF9 inh
Fc1ccc(NC(=S)NCCc2ccc(Cl)cc2)cc1	7	0	2	2	4
CO[C@@H]1CN(C)C(=O)c2cc(NC(C)=O)ccc2OC[C@H](C)N(C(=O)c2ccccc2)C[C@@H]1C	-3	0	-1	-8	2
CC(=O)c1ccc(NC(=O)c2cc(Cl)nc3ccccc23)cc1	-32	43*	1	-8	-2
O=C(NCCNc1ccc([N+](=O)[O-])cc1C(F)(F)F)c1ccccc1	-13	43*	6	-9	7
CC1=C(/C=C/C(C)=C/C=C/C(C)=C/CO)C(C)(C)CCC1	-2	0	1	122*	-5
C/C=C/c1ccc([C@@H]2[C@@H](CO)N(C(C)=O)[C@@H]2CN(C)C(=O)CN(C)C)cc1	/	/	/	14	/
Cc1csc(N=Nc2ccc(N(C)C)cc2)[n+]1[O-]	29	0	5	-1	52*
COc1ccc(CN(C(=O)c2ccc(C)cc2)c2cccc(N)c2)cc1	-17	0	-2	38*	1
Cc1cc2nc(-c3ccc[nH]c3=O)n(Cc3cccc(F)c3)c2cc1C	-2	0	2	3	-6
CO[C@H]1CN(C)C(=O)c2ccc(NS(C)(=O)=O)cc2OC[C@@H](C)N(CC2CCCCC2)C[C@H]1C	-9	0	/	-2	2
C[C@H](CO)N1C[C@H](C)[C@H](CN(C)Cc2ccc(Oc3ccccc3)cc2)Oc2ccc(NC(=O)CCCN(C)C)cc2CC1=O	58*	0	0	-10	12
COc1ccc(C#Cc2ccc3c(c2)[C@@H]2[C@@H](CCN2C(C)=O)[C@H](CO)N3)cc1	14	/	/	-4	23
Oc1cccc2cc(Nc3ccccc3)cnc12	-5	0	14	/	30*
CCS(=O)(=O)N1CCC2(CC1)CN(S(=O)(=O)c1ccccc1)[C@H](CO)c1c2c2ccc(OC)cc2n1C	19	0	0	?	-1
Cc1cccc(S(=O)(=O)NC[C@@H]2CC[C@H]3NC[C@H]3O2)c1	2	/	1	-1	-5
O=C(C[C@@H]1CC[C@H]2[C@@H](COC[C@@H](O)CN2C(=O)Nc2ccc(F)cc2)O1)NC1Cc2ccccc2C1	7	0	0	-2	-3
CC(C)NC(=O)Nc1ccc2c(c1)C(=O)N([C@H](C)CO)C[C@@H](C)[C@H](CN(C)Cc1ccc(Cl)c(Cl)c1)OCCCC[C@H](C)O2	23	0	0	14	11
CO[C@@H]1CN(C)C(=O)c2cc(NC(=O)NC(C)C)ccc2OC[C@@H](C)N(Cc2ccccn2)C[C@@H]1C	4	0	-3	-16	-1
CCC1(C)NC(C(=O)O)Cc2c1[nH]c1ccccc21 (centres undefined)	-1	0	0	-4	0
O=C(c1ccccc1F)N1CC[C@@H]2[C@H](CO)Nc3ccc(C#Cc4ccc(F)cc4)cc3[C@@H]21	/	0	/	26*	/

Screening data: PubChem, Broad Institute
